Most compounds without a hit are left out; they make up all but 3.4% or so of the library.
miR122 inh: inhibitors of miR-122 in Huh7 cells | activation (reporter increase), % at 12.5 µM | hit rate 0.3% among 340,000 | Huh7 miR-122 Renilla luciferase sensor, 48 h; neutral wells = 0, positive control = 100;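 active = mean replicate activation score at least 90 and every replicate individually at or above 90; inconclusive = only one of the two criteria met; inactive = neither criterion met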;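 also: higher luciferase means less miR-122 activity so hits act as miR-122 inhibitors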
MITF TRPM1 HTS: activators of MITF-driven TRPM1 promoter activity in SK-MEL-5 cells; AID 588334; SK-MEL-5 TRPM1-promoter luciferase, 24 h; % of positive control, neutral wells = 0; activation, % at 12.5 µM; hit rate 0.75% among 300,000;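 active = mean activation of at least 80% with every replicate also reaching 80%; inconclusive = mean reaches 80% but some replicate falls short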;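 also: 0% = neutral control wells and 100% = parthenolide positive control wells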
Wnt bcat act: activates Wnt/beta-catenin signaling in a reporter cell assay; hit rate 1.2% among 300,000; AID 743398; activator, plate reader; activation, % at 9.35 µM; in the data active = activation above about 30%, passing the limit was not always enough; inconclusive = no clear call, values can overlap the other calls;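 also: 0% = neutral control wells and 100% = positive control wells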
esBAF inh: blocks esBAF chromatin remodeling in mouse ES cells. Bmi1-luciferase knock-in reporter, 24 h; 100% = twice the neutral-well signal. reporter increase, % at 12.5 µM. hit rate 2% among 350,000; in the data active = activation above about 40%; inconclusive = no clear call, values can overlap the other calls;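 also: 0% = median of the plate's neutral control wells and 100% = double that signal; a rise in the Bmi1 reporter signal indicates esBAF inhibition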
HIV Env fusion: HIV envelope-mediated fusion inhibition. HeLa-JRFL Env/CEM21 cell fusion, luciferase. inhibition, % at 12.3 µM. hit rate 1.1% among 360,000;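 active = mean replicate inhibition score of at least 50 and every replicate individually at or above 50; inconclusive = only one of the two criteria met; inactive = mean below 50 and not all replicates reaching 50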;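 also: 0% = plate neutral controls and 100% = maraviroc near 300 nM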
The depositor's hits bear a star; ? = inconclusive; nt = no result given; [ ] = dose if it differs, or a comment.

SMILES	miR122 inh	MITF TRPM1 HTS	Wnt bcat act	esBAF inh	HIV Env fusion
NC(=O)c1ccsc1NC(=O)COc1ccccc1	9	70	-3	65*	nt
Cc1nn(-c2nc3ccccc3s2)c(N)c1Sc1ccc(F)cc1	4	34	nt	89*	nt
CC(=O)Nc1ccccc1C(=O)C(=O)Nc1cccc(C(=O)NC2CC2)c1	4	23	nt	48*	-12
COc1ccc2c(c1)CCc1c(C(=O)NCc3cccnc3)noc1-2	-3	38	14	19	nt
COc1cccc(C(O)c2ncc(-c3cccc(F)c3)[nH]2)c1 (centres undefined)	114*	nt	-2	20	-29
O=C(NCC[C@@H]1CC[C@@H](NS(=O)(=O)c2cccc(F)c2)[C@@H](CO)O1)C1CCOCC1	nt	nt	nt	-5	1[16.7 µM]
Cn1cccc1/C=C1\Cc2ccccc2C1=O	-7	59	63*	53*	-95
O=S(=O)(N[C@H]1CC[C@H](CCn2cc(-c3ccccn3)nn2)O[C@@H]1CO)c1cccc(Cl)c1	4[16.7 µM]	nt	nt	-4	19[16.7 µM]
Cc1cccc(C(=O)Nc2sc(-c3ccccc3)cc2C(=O)O)c1	-20	93*	26	68*	-46
CCCc1cc(C(=O)NCc2ccccc2)no1	-3	nt	5	23	-14
Cc1noc(C)c1NC(=O)Nc1ccc2c(c1)C(=O)N([C@@H](C)CO)C[C@@H](C)[C@H](CN(C)C(=O)CCCN(C)C)OCCCC[C@H](C)O2	5[16.7 µM]	nt	nt	0	17[16.7 µM]
Cc1ccc(-c2cc[n+](Cc3ccccc3)cc2)cc1	nt	-13	2	nt	35
COc1ccc(O)c(-c2cc(-c3cccc(Br)c3)n[nH]2)c1	15	56	15	62*	nt
C=CCNc1nc(-c2ccc(Cl)cc2)cs1	-1	134*	nt	nt	nt
CCOC(=O)c1sc(=NC(=O)c2cccc(Br)c2)n(C)c1C	nt	73	2	71*	-47
N=c1c2ccccc2nnn1-c1ccccc1[N+](=O)[O-]	161*	4	0	10	-33
CC(C)C(=O)Nc1cccc(-c2csc(-c3ccccc3)n2)c1	-4	66	-2	28	3
C[C@@H]1CN([C@H](C)CO)S(=O)(=O)c2ccc(-c3cccnc3)cc2O[C@H]1CN(C)Cc1cncnc1	0[16.7 µM]	nt	nt	4	9[16.7 µM]
Nc1cccc(C(=O)OCC(=O)Nc2cccc3c2C(=O)c2ccccc2C3=O)c1	nt	-18	-1	nt	-108
Cc1ccccc1NC(=O)CC(=O)c1ccccc1	-1	13	0	10	-18
O=C(c1ccco1)N1CCN(c2ccc(Cl)cc2)CC1	-7	93*	22	48*	-58
Cc1ccnc(Nc2nc(-c3sc(C)nc3C)cs2)c1	-15	nt	1	43*	15
COc1ccc2nc(NC(=O)c3ccco3)sc2c1	nt	-8	3	-57	-56
O=C(Nc1ccc(Oc2ccccc2)cc1)c1csc(COCCO)n1	-18	nt	nt	35	45
CCCNC(=O)[C@@H]1[C@@H](CO)[C@@H]2Cn3c(ccc(-c4ccccc4F)c3=O)[C@H]1N2CCC	-3[16.7 µM]	nt	nt	6	nt
SMILES	miR122 inh	MITF TRPM1 HTS	Wnt bcat act	esBAF inh	HIV Env fusion
O=C(Cc1ccc(O)cc1)NC1CCCCCC1	-2	90*	16	36	-26
Cc1nn(-c2nc3ccccc3s2)c(N)c1-c1ccccc1	10	?	?	95*	nt
COc1ccc(-c2nn(-c3ccccc3)cc2/C=N/Nc2cccc(C(=O)O)c2)cc1	-1	41	3	47*	0
COc1ccc(C(=O)N2CCN(c3cccc(Cl)c3)CC2)cc1S(=O)(=O)NC1CC1	11	44	-2	-13	nt
c1ccc2c(c1)COc1c3cc4c(cc3nn1-2)OCO4	2	nt	0	25	-335
COc1ccc(CNc2ccc([N+](=O)[O-])cn2)cc1	-8	70	21	63*	-22
COc1ccc(-c2cnc3c(c2)C(=O)N([C@H](C)CO)C[C@@H](C)[C@H](CN(C)C)O3)cc1	-2[16.7 µM]	nt	nt	-1	-18[16.7 µM]
Cc1cc(C)n(-c2nnc3c4ccccc4n(C)c3n2)n1	-1	nt	48*	nt	-117
CNC(=O)C[C@@H]1CC[C@H]2[C@H](COc3ccc(NC(=O)Nc4cccc(F)c4)cc3C(=O)N2C)O1	-21[16.7 µM]	nt	nt	-5	-8[16.7 µM]
COc1ccc(CCN(Cc2cccs2)S(=O)(=O)c2ccc(-n3cnnn3)cc2)cc1OC	69	-1	-8	nt	86*

Screening data: PubChem BioAssay, Broad Institute
